Source: PubChem (several laboratories)
Compounds with a hit are over-represented: about 27% of the library has one in this group of screens.
CYP2C19 inh: inhibitors of human CYP2C19. AID 778. actives 21% (n = 96,000). inhibition, % at 5 µM. CYP2C19 Supersomes, luciferin-H EGE luminescence, 30 min;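 active means CYP2C19 inhibition above a set limit at 5 µM in the primary screen, cut at about 50% in these data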;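 further: plate controls were negative control wells for no effect and 2.5 mM tranylcypromine positive control for full effect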
Target sequence (P33261 whole entry, looked up): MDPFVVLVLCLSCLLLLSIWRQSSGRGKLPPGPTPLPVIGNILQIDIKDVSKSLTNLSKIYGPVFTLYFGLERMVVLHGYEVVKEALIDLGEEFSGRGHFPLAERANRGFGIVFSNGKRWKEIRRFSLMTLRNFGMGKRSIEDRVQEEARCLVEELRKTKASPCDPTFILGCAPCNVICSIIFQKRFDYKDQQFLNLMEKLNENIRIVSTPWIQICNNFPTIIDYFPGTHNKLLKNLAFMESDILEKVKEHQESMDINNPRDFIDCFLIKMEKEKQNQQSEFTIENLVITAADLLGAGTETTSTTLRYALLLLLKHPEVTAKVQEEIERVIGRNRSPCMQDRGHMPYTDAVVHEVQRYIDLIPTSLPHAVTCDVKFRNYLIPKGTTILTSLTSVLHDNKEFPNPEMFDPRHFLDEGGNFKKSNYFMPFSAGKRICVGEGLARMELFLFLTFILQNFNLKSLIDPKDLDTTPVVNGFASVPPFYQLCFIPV
Cav3 T inh: blocks human Cav3.2 T-type calcium channel; B-score at 10 µM; Cav3.2-expressing cells, Fluo-4 calcium fluorescence FDSS; hits give low values; O95180; actives 4% (n = 100,000);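 active means single-dose well whose peak fluorescence ratio is a statistical outlier from its plate by either plate-standardised score or position-corrected B-score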
CYP2C9 inh: inhibitors of human CYP2C9; P11712; CYP2C9 Supersomes, luciferin-H conversion, luminescence; inhibition, % at 5 µM; actives 20% (n = 96,000);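 active means blocking of liver enzyme CYP2C9 beyond about 50% at 5 µM, limit read from the data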
CYP2C19 act: increases human CYP2C19 enzyme activity. P33261. recombinant CYP2C19, luciferin-H EGE luminescence; hits give high values; 0 = fully inhibited enzyme, 1 = untreated enzyme. activation factor at 5 µM. 96,000 tested, under 10 active. AID 1025;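 active means activation factor of at least 2 at 5 µM in the primary screen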;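 further: 0 = wells with 2.5 mM tranylcypromine and 1 = vehicle-only wells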
CYP2C9 act: increases human cytochrome P450 2C9 activity; activation factor at 5 µM; actives 1.4% (n = 96,000); recombinant CYP2C9, luciferin-H conversion, luminescence; hits give high values; factor 1 = untreated enzyme, 0 = blocked; AID 1024; P11712;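 active means activation factor of 2 or more for CYP2C9 at a 5 µM dose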;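 further: 0 = sulfaphenazole-blocked wells and 1 = vehicle-only wells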
* = called active by the depositor.

How did O=C(NC1CC1)C1CCN(Cc2cnn(-c3ccccc3)c2-n2cccc2)CC1 do in these assays?
CYP2C19 inh: 8.9; Cav3 T inh: 0.954; CYP2C9 inh: 7.9; CYP2C19 act: 0.9; CYP2C9 act: 0.9

Results for COc1ccc(-c2cc(C(=O)OCC(=O)Nc3cc(C)on3)c3ccccc3n2)cc1OC ?
CYP2C19 inh: 53.2*; Cav3 T inh: 0.103; CYP2C9 inh: 46.4; CYP2C19 act: 0.5; CYP2C9 act: 0.5

Results for CSc1nc2ccc(N3C(=O)C4CCCCC4C3=O)cc2s1 (stereo not drawn) ?
CYP2C19 inh: 9.8; Cav3 T inh: 0.577; CYP2C9 inh: 15.1; CYP2C19 act: 0.9; CYP2C9 act: 0.8

Results for COc1ccc(C(c2nnnn2Cc2ccc(F)cc2)N2CCN(c3ccccc3)CC2)cc1 (stereo not drawn) ?
CYP2C19 inh: 21.9; Cav3 T inh: -5.78*; CYP2C9 inh: 26.8; CYP2C19 act: 0.8; CYP2C9 act: 0.7

Results for CCCC(=O)Nc1nc2ccc(OCC)cc2s1 ?
CYP2C19 inh: 16.0; Cav3 T inh: -0.43; CYP2C9 inh: 23.3; CYP2C19 act: 0.8; CYP2C9 act: 0.8

Results for CN(C)/C=C(\C#N)C(=O)Nc1ccc(F)cc1 ?
CYP2C19 inh: 2.1; Cav3 T inh: 0.184; CYP2C9 inh: -7.4; CYP2C19 act: 1; CYP2C9 act: 1.1

How did Cc1ccc(NC(=O)CCSc2nnc3ccccn23)cc1 do in these assays?
CYP2C19 inh: 54.9*; Cav3 T inh: 0.419; CYP2C9 inh: 12.3; CYP2C19 act: 0.5; CYP2C9 act: 0.9

How did Cc1cc(N=Cc2cc(Br)ccc2O)no1 do in these assays?
CYP2C19 inh: -13.6; Cav3 T inh: 0.0412; CYP2C9 inh: -17.1; CYP2C19 act: 1.1; CYP2C9 act: 1.2

Results for O=[N+]([O-])c1cc2c(cc1/C=N/Nc1nc(Nc3ccccc3)nc(N3CCCCC3)n1)OCO2 ?
Cav3 T inh: -1.72

Results for CN1C(=S)SC(N(O)C(=O)NC2CCCCC2)C1(C)C (stereo not drawn) ?
CYP2C19 inh: 8.5; Cav3 T inh: -0.00398; CYP2C9 inh: 24.5; CYP2C19 act: 0.9; CYP2C9 act: 0.8

Results for CCN1CCN(C(c2ccccc2OC)c2nnnn2C2CCCCC2)CC1 (stereo not drawn) ?
CYP2C19 inh: -17.3; Cav3 T inh: 0.708; CYP2C9 inh: -14.2; CYP2C19 act: 1.2; CYP2C9 act: 1.1

What do the screens show for `COc1ccc(Cn2c(C)c(C)c(C#N)c2NC(=O)Nc2cccc(Cl)c2)cc1`?
CYP2C19 inh: 3.1; Cav3 T inh: 0.0319; CYP2C9 inh: 18.6; CYP2C19 act: 1; CYP2C9 act: 0.8

Results for O=C(c1ccc(=O)[nH]c1)N(Cc1ccco1)C1(C(=O)NC2CCCC2)CCCCC1 ?
CYP2C19 inh: -13.4; CYP2C9 inh: -11.6; CYP2C19 act: 1.1; CYP2C9 act: 1.1

How did N#Cc1c(C(F)(F)F)cc(-c2cccc(Cl)c2)[nH]c1=O do in these assays?
CYP2C19 inh: -8.1; Cav3 T inh: -2.73*; CYP2C9 inh: 61.4*; CYP2C19 act: 1.1; CYP2C9 act: 0.4

How did COc1ccc(S(=O)(=O)N2CCC(C(=O)Nc3ccc(OC)c(OC)c3)CC2)cc1C do in these assays?
Cav3 T inh: -0.259

How did COc1ccc(CNS(=O)(=O)c2ccc(C)cc2)cc1 do in these assays?
Cav3 T inh: -0.0594

Results for COc1cccc(OC)c1C(=O)OCC(=O)Nc1ccc(OC(F)(F)F)cc1 ?
CYP2C19 inh: 75.3*; Cav3 T inh: -4.82*; CYP2C9 inh: 98.8*; CYP2C19 act: 0.2; CYP2C9 act: 0

Results for CCCCC(=O)Nc1ccc(C(=O)OC2CCCCC2)cc1 ?
CYP2C19 inh: 74.4*; Cav3 T inh: -4.02*; CYP2C9 inh: 91.4*; CYP2C19 act: 0.3; CYP2C9 act: 0.1

Results for CCN1c2ccccc2-c2nc3ccccc3n2C1c1cccnc1 (stereo not drawn) ?
CYP2C19 inh: 15.3; Cav3 T inh: -0.553; CYP2C9 inh: 71.1*; CYP2C19 act: 0.8; CYP2C9 act: 0.3

How did O=C(NCc1ccc(Cl)cc1)c1ccc(Br)o1 do in these assays?
CYP2C19 inh: 95.2*; Cav3 T inh: -0.0118; CYP2C9 inh: 59.1*; CYP2C19 act: 0; CYP2C9 act: 0.4

What do the screens show for `O=C(Nc1ccc(F)cc1)c1ccccc1`?
CYP2C19 inh: 5.5; Cav3 T inh: 0.928; CYP2C9 inh: -7.0; CYP2C19 act: 0.9; CYP2C9 act: 1.1

How did O=C(CSc1n[nH]c(=O)n1C1CC1)Nc1cc(Cl)ccc1Oc1ccccc1 do in these assays?
CYP2C19 inh: 58.7*; Cav3 T inh: -6.03*; CYP2C9 inh: 82.7*; CYP2C19 act: 0.4; CYP2C9 act: 0.2

Results for Cc1ccc(-c2nc(SCC(=O)N(C)C3CCS(=O)(=O)C3)[nH]c2-c2ccc(C)cc2)cc1 (stereo not drawn) ?
CYP2C19 inh: 16.0; Cav3 T inh: -0.363; CYP2C9 inh: 34.0; CYP2C19 act: 0.8; CYP2C9 act: 0.7

Results for Cc1cc(C(=O)NNC(=S)NCC2CCCO2)cs1 (stereo not drawn) ?
CYP2C19 inh: 51.5*; Cav3 T inh: 0.269; CYP2C9 inh: -20.7; CYP2C19 act: 0.5; CYP2C9 act: 1.2

Results for COc1ccc(C(=O)NCCn2cc(SCC(=O)N3CCOCC3)c3ccccc32)cc1 ?
CYP2C19 inh: 13.8; Cav3 T inh: 0.791; CYP2C9 inh: 23.8; CYP2C19 act: 0.9; CYP2C9 act: 0.8

Results for COC(=O)C(NC(=O)c1ccc(Cl)cc1)(Nc1nc(C)cs1)C(F)(F)F (stereo not drawn) ?
CYP2C19 inh: 73.6*; Cav3 T inh: -2.98; CYP2C9 inh: 16.8; CYP2C19 act: 0.3; CYP2C9 act: 0.8

How did c1ccc2[nH]c(CSc3ncnc4c3oc3ccccc34)nc2c1 do in these assays?
CYP2C19 inh: 68.7*; Cav3 T inh: -2.99; CYP2C9 inh: 96.6*; CYP2C19 act: 0.3; CYP2C9 act: 0

What do the screens show for `CCCC(=O)Nc1ccc2nc(SCC(=O)Nc3ccc(N4CCOCC4)c(Cl)c3)sc2c1`?
CYP2C19 inh: 40.1; Cav3 T inh: -0.0315; CYP2C9 inh: 69.4*; CYP2C19 act: 0.6; CYP2C9 act: 0.3

Results for COC(=O)CCn1nnc(-c2cccs2)n1 ?
CYP2C19 inh: 77.9*; CYP2C9 inh: -2.4; CYP2C19 act: 0.2; CYP2C9 act: 1

What do the screens show for `Cc1c(Nc2cc(N3CCCCCC3)c3nonc3c2[N+](=O)[O-])c(=O)n(-c2ccccc2)n1C`?
CYP2C19 inh: 30.2; Cav3 T inh: 2.46; CYP2C9 inh: 39.7; CYP2C19 act: 0.7; CYP2C9 act: 0.6

Results for O=S(=O)(NCc1ccc2c(c1)OCO2)c1cnc[nH]1 ?
CYP2C19 inh: 69.9*; Cav3 T inh: -0.289; CYP2C9 inh: 92.3*; CYP2C19 act: 0.3; CYP2C9 act: 0.1

Results for CSc1nc(C)cc(SCCO)n1 ?
CYP2C19 inh: 5.1; Cav3 T inh: -0.0109; CYP2C9 inh: -20.0; CYP2C19 act: 0.9; CYP2C9 act: 1.2

Results for CC(=O)N=C(N)Sc1nc2ccccc2[nH]1 ?
Cav3 T inh: 1.23

How did CCc1ccccc1NC(=O)Cn1nc(C(F)(F)F)cc1C1CC1 do in these assays?
CYP2C19 inh: 83.0*; Cav3 T inh: -0.527; CYP2C9 inh: 5.0; CYP2C19 act: 0.2; CYP2C9 act: 0.9

Results for O=C(Nc1ccc2c(c1)OCO2)C1CCCN(S(=O)(=O)c2cccs2)C1 (stereo not drawn) ?
CYP2C19 inh: 53.3*; Cav3 T inh: 1.84; CYP2C9 inh: 67.5*; CYP2C19 act: 0.5; CYP2C9 act: 0.3
